# The whole screen tested about 52,000 compounds, of which about 4,300 (8.3%) were called active. Only a selection was taken, and actives are over-represented in it overall. Values without a mark were called inactive. Rule as the data show it: active = survival mostly below about 52% (no sharp cut-off); inactive = mostly above about 56%.
# Test system: DeltatarO mutant
# Experiment: growth inhibition of S. aureus wild type versus tarO mutant, primary screen, teichoic acid synthesis inhibitors, RN4220, OD600 (AID 463173)
# Conditions: OD600, 18 h, active compounds read low, screened at 18.75 µg/mL (by protocol)
row,Structure (SMILES),survival
1,COc1ccc(NC(=O)CSc2nnc3scc(-c4ccc(Cl)cc4)n23)cc1,95%
2,COc1ccc(-c2noc(-c3ccc(NC4CCCC4)c([N+](=O)[O-])c3)n2)cc1,108%
3,COc1cccc(-c2ccc3c(N)c(C(=O)c4ccc(Cl)cc4)sc3n2)c1,30% (active)
4,C[N+](C)(C)CC(O)COc1ccccc1 (stereo unspecified),82%
5,COC(=O)c1cc(S(=O)(=O)N2CCN(c3ccc(F)cc3)CC2)cn1C,-5% (active)
6,Cc1ccc(NC(=O)Cc2ccc(NC(=O)N3CCCCc4ccccc43)cc2)cc1Cl,93%
7,O=C(NCCn1cc(SCc2ccc(Br)cc2)c2ccccc21)c1cccs1,110%
8,COc1ccc(OCC(=O)Nc2cccc(-c3nc4ccccc4s3)c2C)cc1,106%
9,COc1cc(-c2nc(SCC(=O)Nc3ccc(C)cc3)c(-c3ccc(F)cc3)[nH]2)cc(OC)c1OC,91%
10,Cc1ccc(N2CC(c3nnc(NC(=O)c4ccco4)s3)CC2=O)cc1Cl (stereo unspecified),77%
11,COc1ccccc1C(=O)N1CCC(c2c[nH]c3ccccc23)(c2c[nH]c3ccccc23)CC1,98%
12,CCc1ccc(OC(=O)c2sc3ncn(Cc4cccc(F)c4)c(=O)c3c2C)cc1,115%
13,COc1ccc(-n2ncc3c(NCCCOC(C)C)ncnc32)cc1,0% (active)
14,COc1cc(C2c3c(-c4c(C)cc(C)cc4O)n[nH]c3C(=O)N2CCCOC(C)C)cc(OC)c1OC (stereo unspecified),86%
15,Cc1cccc(CN2C(=O)c3ccccc3Sc3ccc(C(=O)N4CCCC4)cc32)c1,83%
16,Cc1cccc(C)c1Nc1c(-c2ccsc2)nc2ccccn12,43%
17,CCOc1ccccc1N1CC(c2nc3ccccc3n2CCOc2ccccc2)CC1=O (stereo unspecified),32% (active)
18,CC(C)Cc1nn2c(=O)cc(COC(=O)c3ccccc3NC(=O)C3CCCCC3)nc2s1,81%
19,O=C(c1ccc(-c2cccc(C(F)(F)F)c2)o1)N1CCOCC1,84%
20,COc1ccccc1NC(=O)Cn1c(=O)n(-c2ccccc2Cl)c(=O)c2sc3ccccc3c21,77%
21,COC(=O)c1sccc1S(=O)(=O)N(CC(=O)Nc1cccc(C)c1C)c1ccc(C)c(C)c1,89%
22,COc1cccc(/C=C/C(=O)Nc2ccc3nc(N4CCN(C)CC4)cc(C)c3c2)c1OC,79%
23,COc1ccccc1NC(=O)CCS(=O)(=O)c1cc2c3c(c1)CCN3C(=O)CC2,99%
24,Cc1c(-c2nc(-c3ccccc3F)no2)nnn1-c1cc(F)ccc1F,84%
25,CCOc1cc(C(=O)Nc2ccc(-c3nc4cc(Cl)ccc4o3)cc2)cc(OCC)c1OCC,67%
26,Cc1ccc(-n2c(=O)c3c4c(sc3n(CC(=O)C(C)(C)C)c2=O)CCCCC4)cc1C,89%

# From PubChem BioAssay AID463173 (ICCB-Longwood Screening Facility, Harvard Medical School, 2010)
